# Hit rate of the full screen: of about 16,000 compounds, about 5,100 (32%) were called active. Inconclusive results (about 25%) are left out. The list shows a part of the results. A number with no mark means an inactive call. Calls come from the whole dose curve; as a rule, active = well fitted curve in the direction sought with a large enough effect; inconclusive = small, poorly fitted or top-dose-only effect, or effect the other way; inactive = no such curve, though single readings can be large or run the other way.
# Target: Cytochrome P450 3A4 (Homo sapiens) (UniProt P08684)
# Assay: Cytochrome panel assay with activity outcomes
# Conditions: recombinant CYP, pro-luciferin dealkylation, luminescence, p450-cyp3a4; series mostly up to 57.1 µM; activity, negative = inhibition: at the top concentration
# % is set by controls: 0 for no effect and ±100 for the full control effect.
# Chain of Cytochrome P450 3A4 (Homo sapiens) (P08684 whole entry, looked up): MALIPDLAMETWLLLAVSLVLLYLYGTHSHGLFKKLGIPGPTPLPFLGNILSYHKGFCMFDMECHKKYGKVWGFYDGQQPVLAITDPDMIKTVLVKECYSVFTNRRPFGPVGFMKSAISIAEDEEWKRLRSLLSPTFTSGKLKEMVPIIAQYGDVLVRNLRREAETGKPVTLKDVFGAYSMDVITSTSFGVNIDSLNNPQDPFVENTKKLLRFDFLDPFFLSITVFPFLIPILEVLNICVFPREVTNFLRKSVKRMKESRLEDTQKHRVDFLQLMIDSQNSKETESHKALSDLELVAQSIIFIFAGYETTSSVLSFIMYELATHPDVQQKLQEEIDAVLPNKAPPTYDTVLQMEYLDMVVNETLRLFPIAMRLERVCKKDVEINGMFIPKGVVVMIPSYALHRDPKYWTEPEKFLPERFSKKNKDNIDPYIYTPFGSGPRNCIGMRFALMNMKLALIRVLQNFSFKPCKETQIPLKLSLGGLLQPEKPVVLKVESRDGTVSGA
SMILES,"activity, negative = inhibition",AC50
CSc1c(-c2ccccc2)nc2ccc(Cl)cc2c1C(=O)O,7.66%,–
CN(C)CCn1c(CO)nc2c1c(=O)n(C)c(=O)n2C,-3.94% [at 11.4 µM],–
CC(=O)Nc1ccc(NC(=O)CSc2nnc(-c3ccccc3)n2Cc2ccc3c(c2)OCO3)cc1,–,3.55 µM (active)
CSc1c(-c2ccccc2)nc2ccccc2c1C(=O)O,4.08%,–
Fc1ccc(Nc2ccnc(-c3ccccc3C(F)(F)F)n2)cc1,–,12.6 µM (active)
CCc1ccc(NC(=O)C2CCN(S(=O)(=O)c3c(C)[nH]c(=O)[nH]c3=O)CC2)cc1,-15.2%,–
N#Cc1cccc(-c2ccc3ncnc(NCc4cccs4)c3c2)c1,–,3.16 µM (active)
CCOC(=O)c1c(C)n(C)c2ccc(OC(=O)c3ccco3)cc12,–,15.8 µM (active)
CC(=O)NC1=NC(=O)CS1,-4.9%,–
CC(=O)OC[C@@H]1O[C@@H](O/N=C2/C[C@@H](O)[C@@H](O)[C@@H]3[C@@H]4C(=O)N([C@@H](C)c5ccccc5)C(=O)[C@H]4CC[C@H]23)[C@H](OC(C)=O)[C@H](OC(C)=O)[C@@H]1OC(C)=O,-29.1% [at 11.4 µM],–
COc1ccccc1CN1CC2(CCN(S(C)(=O)=O)CC2)C1,-33.1%,–
Cc1ccc(S(=O)(=O)N(Cc2ccccc2)c2ccccc2C(=O)NCc2ccco2)cc1,–,2.51 µM (active)
O=C(Nc1nccs1)C1Cc2ccccc2CN1S(=O)(=O)c1ccc(F)cc1 (stereo not drawn),–,3.16 µM (active)
OC[C@@H]1O[C@@H](O)[C@H](N=Cc2ccc3c(c2)OCO3)[C@@H](O)[C@@H]1O,-4.87% [at 11.4 µM],–
COc1ccc(-c2cc(C(F)(F)F)nc(NC3CCCC3)n2)cc1OC,–,25.1 µM (active)
Cc1ccc(C)c(NC(=O)C2CC3c4ccccc4C2c2ccccc23)c1 (stereo not drawn),-27.2% [at 2.29 µM],–
COc1cc(C2C(C#N)=C(N)N(c3sc4c(c3C#N)CCCC4)C3=C2C(=O)CC(C)(C)C3)cc(OC)c1OC (stereo not drawn),–,0.501 µM (active)
COc1cccc(Cn2c(=O)c(-c3cc(F)cc(F)c3)nc3cnc(N(C)C)nc32)c1,-27.5%,–
Cc1nc2cnc(N3CCOCC3)nc2n(C)c1=O,-3.9%,–
CC1CN(C2CCN(C(=O)c3cccc(Cl)c3)CC2)CC(C)O1 (stereo not drawn),20.4%,–
Fc1ccc(Nc2ncnc3ccc(-c4ccoc4)cc23)cc1,–,15.8 µM (active)
Cn1cccc1CC(=O)N/N=C\c1cccs1,3.8% [at 2.29 µM],–
Cc1noc(C)c1COc1cccc(C(=O)OCC(=O)N2CC(=O)Nc3ccccc32)c1,–,4.47 µM (active)
CC(=O)N1CCC2(CC1)CN(c1ccccn1)C2,-8.58%,–
CN(C)c1ccc(-c2cncnc2NCc2cccs2)cc1,–,0.794 µM (active)
CON(c1nc(N(C)C)nc(N(C)C)n1)S(=O)(=O)c1ccccc1Cl,–,12.6 µM (active)
C/C(=N\NC(=O)c1ccccc1C)c1ccc(NC(=O)c2cccs2)cc1,-4.96% [at 2.29 µM],–
O[C@H](COc1ccccc1)CN1CCCCC1,-3.03% [at 11.4 µM],–

# Reference: PubChem BioAssay AID1851 (National Center for Advancing Translational Sciences (NCATS), 2009)
